# Assay outcomes as filed in PubChem.
# A selection: hits, their analogues and other compounds. The true share with any hit is near 13%.
# RAM inhibit = yeast RAM network inhibition; AID 868; inhibition, % at 50 µM; S. cerevisiae dse1pr::URA3 reporter, 5-FOA growth OD615, 2 d; analog-sensitive cbk1-as2 kinase mutant strain; actives 1.8% (n = 190,000);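 active means inhibition above a set limit, 3 SD over mean compound inhibition, cut at about 8.4% in these data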;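 further: 0% = DMSO-only wells with no growth and 100% = 10 µM 1-NA-PP1 full growth; inhibition rescues growth on 5-FOA so higher OD means more RAM inhibition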
# Lmaj promast = inhibitors of Leishmania major promastigote growth. Leishmania major promastigotes, resazurin fluorescence viability. inhibition, % at 10 µM. actives 9% (n = 200,000); in the data active means inhibition above about 50%;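 further: promastigotes grown with compound for 44 hours at 28 °C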
# CHOP inhibitor = inhibitors of CHOP induction in ER stress response. CHO-K1 CHOP-promoter luciferase, tunicamycin-induced, 15-18 h. inhibition, % at 10 µM. actives 3.8% (n = 220,000);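 active means compounds that reduced the stress-induced luciferase reporter signal by more than about 70% of percent inhibition, limit read from the data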;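 further: 0% = tunicamycin plus vehicle and 100% = wells without tunicamycin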
# WT yeast gro inh = growth inhibition of WT yeast, mitochondrial fusion screen. mitochondrial fusion phenotypic screen, WT strain. inhibition, % at 10 µM. actives 2.1% (n = 190,000). AID 1362; in the data active means inhibition above about 58%; tested in S. cerevisiae
# RAM efflux-def = RAM network inhibitors in efflux-deficient yeast | shares compounds with RAM inhibit | S. cerevisiae efflux-deficient reporter strain, 5-FOA growth OD615, 2 days | max inhibition, % | 1,200 tested, under 10 active; call rule not given here;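 further: plate controls were vehicle for no effect and reference inhibitor for full effect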
# * hit, by the source's call; · = no result given.
SMILES,RAM inhibit,Lmaj promast,CHOP inhibitor,WT yeast gro inh,RAM efflux-def
Nc1nc2ccccc2n1C(=O)c1cccs1,2,23,-27,18,·
COc1cc(C(=O)NC2CCCNC2)cc(OC)c1OC (stereo unspecified),·,·,-1,-1,·
O=C1CS/C(=N\N=C\c2ccccc2Cl)N1CC1CC1,·,·,5,·,·
CCN(CC)S(=O)(=O)c1cccc(-c2nnc(SCCCC(=O)c3ccccc3)o2)c1,12*,11,29,-9,3
Cc1cc(NC(=O)CC(CN(C)S(=O)(=O)c2ccccc2)c2ccccc2)no1 (stereo unspecified),0,5,48,-7,·
CC(=O)c1c(C)nn(CC(O)COc2ccc3ccccc3c2)c1C (stereo unspecified),0,-4,16,-24,·
O=C(CSc1nnc(-c2cccc(S(=O)(=O)N3CCCCC3)c2)o1)NCCC1=CCCCC1,12*,-5,24,3,4
CCOc1ccc(NC(=O)Cc2ccccc2)cc1,1,-1,-19,-2,·
C/C(=C/CCC(C)C1CCC2(C)C3CCC4C(C)(C)C(=O)CCC4(C)C3=CCC12C)C(=O)O (stereo unspecified),·,·,45,·,·
Cc1csc(NC(=O)C2CCN(S(=O)(=O)c3ccc4c(c3)oc(=O)n4C)CC2)n1,2,-7,52,12,·
CCOc1c2ccc(C(=O)NCc3ccc4c(c3)OCO4)cc2nn1CCOC,2,-5,14,-19,·
CCCC(=O)N1CCN(c2ccc(NC(=S)NC(=O)CC)cc2)CC1,1,-5,35,7,·
Cc1cccc(OCc2nnc(SCC(=O)c3ccccc3)o2)c1,12*,2,41,21,2
Cc1ccc(NC2=Nc3ccccc3N3C2=Nc2c(c(C)nn2-c2ccccc2)C3c2ccc(O)c(O)c2)cc1 (stereo unspecified),11*,86*,0,0,10
CCOc1ccc(CCNS(=O)(=O)c2cnc[nH]2)cc1OCC,0,-3,31,11,·
Cn1cc(CNCC2CCCO2)c(-c2ccc(Oc3ccccc3)cc2)n1 (stereo unspecified),-1,20,26,2,·
COc1ccc(CNc2oc(Cc3cccc4ccccc34)nc2C#N)cc1,13*,19,39,-5,3
C=CCn1c(=O)c2ccc(C(=O)NCc3ccccc3)cc2n(Cc2cccc(Cl)c2)c1=O,2,-3,18,6,·
Cc1ccc(C)c(S(=O)(=O)Nc2ccc(C(=O)NCCc3ccccn3)cc2)c1,1,-5,6,-18,·
CCC(C(=O)NN1C(=O)c2ccccc2C1=O)c1ccccc1 (stereo unspecified),1,0,13,-14,·
Cc1cccc(CSCCNC(=O)c2ccc(N(C)S(=O)(=O)c3ccccc3)cc2)c1,18*,1,-3,26,5
Cc1cc2oc(C(=O)Nc3ccc(S(N)(=O)=O)cc3)c(C)c2cc1Cl,0,-9,31,-2,·
CC(C)C[C@H](NC(=O)c1nc[nH]c1C(=O)NCc1ccccc1)C(=O)OCc1ccccc1,14*,17,8,11,8
CCC(C)N1C(=O)/C(=C/c2c(NCCCOC(C)C)nc3c(C)cccn3c2=O)SC1=S (stereo unspecified),18*,4,12,16,3
CCN(CC)S(=O)(=O)c1cccc(-c2nnc(SCc3nc4ccccc4s3)o2)c1,15*,4,0,8,3
SMILES,RAM inhibit,Lmaj promast,CHOP inhibitor,WT yeast gro inh,RAM efflux-def
O=C(Cn1cc(F)c(=O)[nH]c1=O)NCCO,2,-2,22,-6,·
O=C(O)/C=C/C(=O)N(Cc1ccc2c(c1)OCO2)C1CC(=O)N(CCc2ccccc2)C1=O (stereo unspecified),0,-13,3,-5,·
O=C(COc1cccc(F)c1)N1c2ccccc2Sc2ccccc21,15*,4,30,52,4
N#Cc1nc(Cc2ccccc2)oc1N1CCC(Cc2ccccc2)CC1,13*,1,29,1,7
COc1ccc(-c2ccc(OC)cc2)cc1,2,-4,2,-8,·
Cc1cc(Br)ccc1SCC(=O)OCC(=O)NC1CCCC1,17*,-5,-32,4,2
N#C/C(=C\c1c[nH]c2ccccc12)C(=O)Nc1ncc(Cc2ccc(Cl)cc2Cl)s1,14*,3,2,5,3
Cc1ccc(-c2cc(C(F)F)nc(N3CCC(C)CC3)n2)cc1,12*,2,26,17,5
O=C(COc1ccc2c(c1)C(=O)CC1(CCCCC1)O2)NCc1ccccc1,12*,6,-8,-33,2
N#Cc1c(C(F)(F)F)cc(C2CC2)nc1N1CCCC1,14*,-1,83*,14,2
O=C1c2c([N+](=O)[O-])cc([N+](=O)[O-])cc2S(=O)N1Cc1ccccc1 (stereo unspecified),0,-11,26,-19,·
O=C(COC(=O)c1ccc([N+](=O)[O-])s1)NCc1ccc(F)cc1,0,12,-16,9,·
CC(C)N1C(=S)N(Cc2ccco2)C(=O)C1CC(=O)Nc1ccccc1 (stereo unspecified),3,2,27,-10,·
COc1ccc(C)cc1S(=O)(=O)N(CC(=O)NCc1ccc(Cl)cc1)Cc1ccccc1,12*,99*,31,49,2
O=C(Nc1c(O)c2ccccc2[nH]c1=O)c1ccco1,·,·,-1,·,·
O=C(OCc1ccccc1F)c1ccc2c(c1)-c1ccccc1C2=O,13*,-3,27,5,3
Cn1c(=O)cc(OCCCC(=O)NCc2ccc(F)cc2Cl)c2ccccc21,16*,7,-9,-6,1
CN(Cc1ccccc1)C(=O)c1[nH]cnc1C(=O)N[C@@H](Cc1ccccc1)C(=O)OCc1ccccc1,12*,31,4,13,3
CCN(Cc1ccccc1)c1ccc(/C=N/NS(=O)(=O)c2cccc([N+](=O)[O-])c2)cc1,14*,-6,-3,11,3
COCCCNC(=S)N1CCCN(c2nc3c(C)c(C)ccc3cc2C#N)CC1,16*,7,10,69*,2
COc1ccc(NC2=C(Cl)C(=O)N(CCc3ccccc3)C2=O)c(OC)c1,16*,14,35,15,6
O=C(O)C(Cc1ccccc1)N1C(=O)/C(=C/c2cccs2)SC1=S (stereo unspecified),15*,-6,-6,-9,2
Cc1cc(NC(=O)CSc2nnc(Cc3cccn3C)n2CCc2ccccc2)no1,1,-3,36,-6,·
COc1cccc(N/C(SCc2cccc([N+](=O)[O-])c2)=C(/C#N)C(=O)NCc2cccs2)c1,17*,87*,-6,13,4
O=C(Nc1ccc(F)cc1F)Nc1csc2ccccc12,·,·,-10,·,·
CCOC(=O)C1=C(O)/C(=C/c2cc(OC)c(O)c(OC)c2)SC1=Nc1ccc(OC)cc1,16*,35,60,-17,10
COCCNC(=O)CN(Cc1cccs1)C(=O)CCC(=O)Nc1nccs1,2,-3,4,-1,·
O=C(OCc1nnc(-c2ccccc2)o1)C12CC3CC(CC(Br)(C3)C1)C2,21*,29,4,70*,2
Cc1ccc2nc(-c3ccc(NC(=O)COC(=O)c4ccc(=O)[nH]c4)cc3)sc2c1,3,38,47,18,·
COc1ccccc1OCCOCCOc1ccc(C)cc1Br,0,33,32,29,·
